{"source": "the OligoGym collection"}
{"molecular_target": "GEMIN6", "assay": "pooled miR-30 sensor sort-seq; sequence = guide strand", "settings": "shRNA"}
{"sequence": "TATACTCATTCTTCTCACTGGC", "sensor-assay potency score (higher = more potent)": 0.16}
{"sequence": "TTGTAAATGTAATCTTGCCATT", "sensor-assay potency score (higher = more potent)": -1.2}
{"sequence": "AATAAGATCCTGAACACGCGAC", "sensor-assay potency score (higher = more potent)": -0.339}
{"sequence": "TTCAATAAGATCCTGAACACGC", "sensor-assay potency score (higher = more potent)": 0.147}
{"sequence": "TTTGTAAATGTAATCTTGCCAT", "sensor-assay potency score (higher = more potent)": -0.539}
{"sequence": "TAAAATATAGTCTTTTTCTATC", "sensor-assay potency score (higher = more potent)": -1.26}
{"molecular_target": "GFPT2", "assay": "pooled miR-30 sensor sort-seq; sequence = guide strand", "settings": "shRNA"}
{"sequence": "TTTAAAACTAACTCTAGTGTTG", "sensor-assay potency score (higher = more potent)": -0.242}
{"sequence": "TTTCTTGACCAGCTGAATGTGT", "sensor-assay potency score (higher = more potent)": -0.609}
{"sequence": "TTTGTAGTGAAATTCGGTCTTC", "sensor-assay potency score (higher = more potent)": 0.0421}
{"sequence": "TTGGTTTCAAAATTCACCCGAC", "sensor-assay potency score (higher = more potent)": 0.408}
{"sequence": "TTGTCTTTTAAAACTAACTCTA", "sensor-assay potency score (higher = more potent)": -0.437}
{"sequence": "TTGACCAGCTGAATGTGTCTTT", "sensor-assay potency score (higher = more potent)": 0.14}
{"sequence": "TAGTATTGAAAACTGATTCTGG", "sensor-assay potency score (higher = more potent)": 0.341}
{"sequence": "TTCTCCAGAGTGCACGTCCTGT", "sensor-assay potency score (higher = more potent)": -0.972}
{"sequence": "TTGACTTCGTGATTATTCCCAT", "sensor-assay potency score (higher = more potent)": -0.191}
{"sequence": "ATCACTAGCAAGTTCAACCATC", "sensor-assay potency score (higher = more potent)": -0.789}
{"sequence": "TTTGTAAAGTTCTTCATCGAGA", "sensor-assay potency score (higher = more potent)": -0.0624}
{"sequence": "TTCGTGATTATTCCCATCGATC", "sensor-assay potency score (higher = more potent)": -1.22}
